From publication PMC11006913 come the findings set out here.

What all share (assay): PBM; 200 nM protein, PBS
Holding throughout (details): dsDNA, one strand shown

The target of assay [1] is T1, PAX4 (Homo sapiens, UniProt O43316 9-242).
T1 sequence: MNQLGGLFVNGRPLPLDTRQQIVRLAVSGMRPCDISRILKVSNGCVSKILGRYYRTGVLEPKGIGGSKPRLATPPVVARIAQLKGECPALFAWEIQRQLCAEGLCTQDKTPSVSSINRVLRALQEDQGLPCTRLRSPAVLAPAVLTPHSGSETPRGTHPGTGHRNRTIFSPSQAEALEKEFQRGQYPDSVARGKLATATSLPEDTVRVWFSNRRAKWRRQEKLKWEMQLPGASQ

Assay [2] deals with T2, PAX4 (Homo sapiens, UniProt O43316 9-242, F177V).
T2 sequence: T1 sequence with F169V

The target of assay [3] is T3, PAX4 (Homo sapiens, UniProt O43316 9-242, F177Y).
T3 sequence: T1 sequence with F169Y

Assay [4] addresses VAX1 (Homo sapiens, UniProt Q5SQQ9 86-172).
In assay [5] the target is VAX1 (Homo sapiens, UniProt Q5SQQ9 86-172, T142I).
VAX1 (Homo sapiens, UniProt Q5SQQ9 86-172, T142I), sequence (Q5SQQ9 86-172 T142I): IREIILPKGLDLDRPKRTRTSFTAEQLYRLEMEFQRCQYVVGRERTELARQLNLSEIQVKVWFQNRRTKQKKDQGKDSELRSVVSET
The target of assay [6] is T4, PAX4 (Homo sapiens, UniProt O43316 9-242, R227W).
T4 sequence: T1 sequence with R219W

In assay [7] the target is VAX1 (Homo sapiens, UniProt Q5SQQ9 86-172, K157R).
VAX1 (Homo sapiens, UniProt Q5SQQ9 86-172, K157R), sequence (Q5SQQ9 86-172 K157R): as the sequence (Q5SQQ9 86-172 T142I) above, with I57T, K72R counted along it
Assay [8] has as its target T5, SIX6 (Homo sapiens, UniProt O95475 114-200, L167M).
T5 sequence: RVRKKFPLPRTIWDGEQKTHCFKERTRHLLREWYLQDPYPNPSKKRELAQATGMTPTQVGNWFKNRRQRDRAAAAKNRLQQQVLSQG

Assay [9] deals with T6, SIX6 (Homo sapiens, UniProt O95475 114-200, L143M).
T6 sequence: T5 sequence with L30M, M54L

For assay [10], the target named is T7, SIX6 (Homo sapiens, UniProt O95475 114-200, L143I).
T7 sequence: T5 sequence with L30I, M54L

In assay [11] the target is T8, SIX6 (Homo sapiens, UniProt O95475 114-200, T165I).
T8 sequence: T5 sequence with T52I, M54L

Assay [12] deals with HOXB6 (Homo sapiens, UniProt P17509 132-218, K202E).
HOXB6 (Homo sapiens, UniProt P17509 132-218, K202E), sequence (P17509 132-218 K202E): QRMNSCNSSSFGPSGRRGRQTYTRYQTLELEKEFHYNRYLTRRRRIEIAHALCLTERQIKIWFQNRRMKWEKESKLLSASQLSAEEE
In assay [13] the target is ALX3 (Homo sapiens, UniProt O95076 139-225, N203Q).
ALX3 (Homo sapiens, UniProt O95076 139-225, N203Q), sequence (O95076 139-225 N203Q): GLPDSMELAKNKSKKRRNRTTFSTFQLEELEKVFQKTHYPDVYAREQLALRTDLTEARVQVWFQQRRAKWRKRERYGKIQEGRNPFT
Assay [14] deals with ALX3 (Homo sapiens, UniProt O95076 139-225).
ALX3 (Homo sapiens, UniProt O95076 139-225), sequence (O95076 139-225): as the sequence (O95076 139-225 N203Q) above, with Q65N counted along it
The target of assay [15] is ALX3 (Homo sapiens, UniProt O95076 139-225, L168Q).
ALX3 (Homo sapiens, UniProt O95076 139-225, L168Q), sequence (O95076 139-225 L168Q): as the sequence (O95076 139-225 N203Q) above, with L30Q, Q65N counted along it
Assay [16] has as its target ALX3 (Homo sapiens, UniProt O95076 139-225, L168V).
The target of assay [17] is ALX3 (Homo sapiens, UniProt O95076 139-225, N203S).
ALX3 (Homo sapiens, UniProt O95076 139-225, N203S), sequence (O95076 139-225 N203S): as the sequence (O95076 139-225 N203Q) above, with Q65S counted along it
For assay [18], the target named is HOXA2 (Homo sapiens, UniProt O43364 129-215, R185T).
HOXA2 (Homo sapiens, UniProt O43364 129-215, R185T), sequence (O43364 129-215 R185T): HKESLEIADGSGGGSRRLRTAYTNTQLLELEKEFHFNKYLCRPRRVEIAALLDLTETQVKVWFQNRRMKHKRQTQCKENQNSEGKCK
A further assay addresses PITX2 (Homo sapiens, UniProt Q99697 72-157).
For assay [19], the target named is HOXA2 (Homo sapiens, UniProt O43364 129-215, R185K).
HOXA2 (Homo sapiens, UniProt O43364 129-215, R185K), sequence (O43364 129-215 R185K): as the sequence (O43364 129-215 R185T) above, with T57K counted along it
Assay [20] addresses HOXA2 (Homo sapiens, UniProt O43364 129-215, Y150S).
The target in assay [21] is HOXA2 (Homo sapiens, UniProt O43364 129-215).
HOXA2 (Homo sapiens, UniProt O43364 129-215), sequence (O43364 129-215): as the sequence (O43364 129-215 R185T) above, with T57R counted along it
In assay [22] the target is HOXB6 (Homo sapiens, UniProt P17509 132-218).
HOXB6 (Homo sapiens, UniProt P17509 132-218), sequence (P17509 132-218): as the sequence (P17509 132-218 K202E) above, with E71K counted along it
For assay [23], the target named is ALX1 (Homo sapiens, UniProt Q15699 118-204, L144V).
ALX1 (Homo sapiens, UniProt Q15699 118-204, L144V), sequence (Q15699 118-204 L144V): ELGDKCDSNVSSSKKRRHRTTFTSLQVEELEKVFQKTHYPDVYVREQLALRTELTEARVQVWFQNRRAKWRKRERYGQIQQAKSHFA
Assay [24] deals with ALX1 (Homo sapiens, UniProt Q15699 118-204, L144R).
ALX1 (Homo sapiens, UniProt Q15699 118-204, L144R), sequence (Q15699 118-204 L144R): as the sequence (Q15699 118-204 L144V) above, with V27R counted along it
The target in assay [25] is NKX3-2 (Homo sapiens, UniProt P78367 192-278, P234S).
NKX3-2 (Homo sapiens, UniProt P78367 192-278, P234S), sequence (P78367 192-278 P234S): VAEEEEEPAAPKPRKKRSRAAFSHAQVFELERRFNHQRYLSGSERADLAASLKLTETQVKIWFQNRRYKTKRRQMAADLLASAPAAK
The target in assay [26] is ALX1 (Homo sapiens, UniProt Q15699 118-204).
ALX1 (Homo sapiens, UniProt Q15699 118-204), sequence (Q15699 118-204): as the sequence (Q15699 118-204 L144V) above, with V27L counted along it
Assay [27] deals with NKX3-2 (Homo sapiens, UniProt P78367 192-278).
NKX3-2 (Homo sapiens, UniProt P78367 192-278), sequence (P78367 192-278): as the sequence (P78367 192-278 P234S) above, with S43P counted along it
For a further assay, the target named is T9, NKX2-6 (Homo sapiens, UniProt A6NCS4 118-204, R150C).
T9 sequence: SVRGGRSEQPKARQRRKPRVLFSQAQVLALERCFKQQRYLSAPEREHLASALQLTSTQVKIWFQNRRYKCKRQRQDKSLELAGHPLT

In assay [28] the target is PROP1 (Homo sapiens, UniProt O75360 56-141).
PROP1 (Homo sapiens, UniProt O75360 56-141), sequence (O75360 56-141): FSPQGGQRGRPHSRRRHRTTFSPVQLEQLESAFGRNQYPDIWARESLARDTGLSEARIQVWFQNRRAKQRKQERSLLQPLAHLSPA
Assay [29] addresses PROP1 (Homo sapiens, UniProt O75360 56-141, R99H).
Assay [30] has as its target PROP1 (Homo sapiens, UniProt O75360 56-141, F88S).

Where a chain is given by its changes, count along the chain named.

HOXA2 (Homo sapiens, UniProt O43364 129-215, Y150S), sequence (O43364 129-215 Y150S): as the sequence (O43364 129-215 R185T) above, with Y22S, T57R counted along it
VAX1 (Homo sapiens, UniProt Q5SQQ9 86-172), sequence (Q5SQQ9 86-172): as the sequence (Q5SQQ9 86-172 T142I) above, with I57T counted along it
ALX3 (Homo sapiens, UniProt O95076 139-225, L168V), sequence (O95076 139-225 L168V): as the sequence (O95076 139-225 N203Q) above, with L30V, Q65N counted along it
PROP1 (Homo sapiens, UniProt O75360 56-141, F88S), sequence (O75360 56-141 F88S): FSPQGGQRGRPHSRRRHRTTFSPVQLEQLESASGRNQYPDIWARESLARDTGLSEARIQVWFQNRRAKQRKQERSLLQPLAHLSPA
PROP1 (Homo sapiens, UniProt O75360 56-141, R99H), sequence (O75360 56-141 R99H): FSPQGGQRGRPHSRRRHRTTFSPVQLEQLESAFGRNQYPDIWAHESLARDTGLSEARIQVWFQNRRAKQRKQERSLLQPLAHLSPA

In the case of AATTGCGA, the binding signal with PAX4 [1] is 10.7 upbm affinity estimate (log intensity, higher = more binding, comparable within an allelic series); with PAX4 [2] it was 9.91 upbm affinity estimate (log intensity, higher = more binding, comparable within an allelic series); with PAX4 [3], 10 upbm affinity estimate (log intensity, higher = more binding, comparable within an allelic series); with VAX1 [4] it was 9.89 upbm affinity estimate (log intensity, higher = more binding, comparable within an allelic series); with VAX1 [5], 9.67 upbm affinity estimate (log intensity, higher = more binding, comparable within an allelic series); in the assay with PAX4 [6], 10.1 upbm affinity estimate (log intensity, higher = more binding, comparable within an allelic series). The binding signal with VAX1 [7] was 9.62 upbm affinity estimate (log intensity, higher = more binding, comparable within an allelic series).
As to ACTGATGC, the binding signal in the assay with PAX4 [1] is 10.6 upbm affinity estimate (log intensity, higher = more binding, comparable within an allelic series); with PAX4 [2] it was 9.94 upbm affinity estimate (log intensity, higher = more binding, comparable within an allelic series); with PAX4 [3], 10 upbm affinity estimate (log intensity, higher = more binding, comparable within an allelic series); with PAX4 [6], 10 upbm affinity estimate (log intensity, higher = more binding, comparable within an allelic series).
As to GGGGGATA, the binding signal with SIX6 [8] is 10.8 upbm affinity estimate (log intensity, higher = more binding, comparable within an allelic series).
As for ATATACCC, the binding signal was 11.1 upbm affinity estimate (log intensity, higher = more binding, comparable within an allelic series) in the assay with SIX6 [8]; 10.9 upbm affinity estimate (log intensity, higher = more binding, comparable within an allelic series) in the assay with SIX6 [9]; 10.4 upbm affinity estimate (log intensity, higher = more binding, comparable within an allelic series) with SIX6 [10]; 11 upbm affinity estimate (log intensity, higher = more binding, comparable within an allelic series) with SIX6 [11].
In the case of TACATTAA, the binding signal with HOXB6 [12] is 10 upbm affinity estimate (log intensity, higher = more binding, comparable within an allelic series); with ALX3 [13] it was 8.45 upbm affinity estimate (log intensity, higher = more binding, comparable within an allelic series); with ALX3 [14] it was 11 upbm affinity estimate (log intensity, higher = more binding, comparable within an allelic series); with ALX3 [15], 9.29 upbm affinity estimate (log intensity, higher = more binding, comparable within an allelic series); with ALX3 [16], 9.07 upbm affinity estimate (log intensity, higher = more binding, comparable within an allelic series); with ALX3 [17] it was 8.57 upbm affinity estimate (log intensity, higher = more binding, comparable within an allelic series).
As to CGTGGCAG, the binding signal with HOXB6 [12] was 9.05 upbm affinity estimate (log intensity, higher = more binding, comparable within an allelic series); with HOXA2 [18] it was 7.29 upbm affinity estimate (log intensity, higher = more binding, comparable within an allelic series); with PITX2 it was 8.07 upbm affinity estimate (log intensity, higher = more binding, comparable within an allelic series); in the assay with HOXA2 [19], 10.5 upbm affinity estimate (log intensity, higher = more binding, comparable within an allelic series); in the assay with VAX1 [4] it was 7.05 upbm affinity estimate (log intensity, higher = more binding, comparable within an allelic series); with VAX1 [5], 7.33 upbm affinity estimate (log intensity, higher = more binding, comparable within an allelic series). The binding signal with HOXA2 [20] is 10.4 upbm affinity estimate (log intensity, higher = more binding, comparable within an allelic series); with HOXA2 [21], 7.45 upbm affinity estimate (log intensity, higher = more binding, comparable within an allelic series); in the assay with VAX1 [7], 7.05 upbm affinity estimate (log intensity, higher = more binding, comparable within an allelic series); in the assay with HOXB6 [22], 9.07 upbm affinity estimate (log intensity, higher = more binding, comparable within an allelic series).
AGGCGCTC: the binding signal is 9.06 upbm affinity estimate (log intensity, higher = more binding, comparable within an allelic series) in the assay with HOXB6 [12]; 6.32 upbm affinity estimate (log intensity, higher = more binding, comparable within an allelic series) with ALX1 [23]; 6.29 upbm affinity estimate (log intensity, higher = more binding, comparable within an allelic series) in the assay with ALX1 [24]; 10.5 upbm affinity estimate (log intensity, higher = more binding, comparable within an allelic series) with NKX3-2 [25]; 6.17 upbm affinity estimate (log intensity, higher = more binding, comparable within an allelic series) with ALX1 [26]; 8.87 upbm affinity estimate (log intensity, higher = more binding, comparable within an allelic series) in the assay with HOXB6 [22]. Further, the binding signal with NKX3-2 [27] is 10.6 upbm affinity estimate (log intensity, higher = more binding, comparable within an allelic series).
For TAATATTA, the binding signal with HOXB6 [12] was 10 upbm affinity estimate (log intensity, higher = more binding, comparable within an allelic series); with ALX3 [13], 8.61 upbm affinity estimate (log intensity, higher = more binding, comparable within an allelic series); in the assay with ALX3 [17] it was 8.68 upbm affinity estimate (log intensity, higher = more binding, comparable within an allelic series).
Turning to ATATCTAC, the binding signal with SIX6 [9] is 11 upbm affinity estimate (log intensity, higher = more binding, comparable within an allelic series).
With GGGTCCGA, the binding signal is 9.03 upbm affinity estimate (log intensity, higher = more binding, comparable within an allelic series) with HOXB6 [12] and 9.07 upbm affinity estimate (log intensity, higher = more binding, comparable within an allelic series) with HOXB6 [22].
For CGAGGCTC, the binding signal is 9.01 upbm affinity estimate (log intensity, higher = more binding, comparable within an allelic series) with HOXB6 [12]; 9.43 upbm affinity estimate (log intensity, higher = more binding, comparable within an allelic series) with NKX2-6; 9.11 upbm affinity estimate (log intensity, higher = more binding, comparable within an allelic series) in the assay with HOXB6 [22].
With AGTCCCCC, the binding signal is 8.9 upbm affinity estimate (log intensity, higher = more binding, comparable within an allelic series) with HOXB6 [12]; 6.53 upbm affinity estimate (log intensity, higher = more binding, comparable within an allelic series) with ALX1 [23]; 6.37 upbm affinity estimate (log intensity, higher = more binding, comparable within an allelic series) in the assay with ALX1 [24]; 6.41 upbm affinity estimate (log intensity, higher = more binding, comparable within an allelic series) with ALX1 [26]; 8.97 upbm affinity estimate (log intensity, higher = more binding, comparable within an allelic series) with HOXB6 [22].
As to CCACGCTC, the binding signal with HOXB6 [12] was 8.98 upbm affinity estimate (log intensity, higher = more binding, comparable within an allelic series); with PROP1 [28] it was 6.83 upbm affinity estimate (log intensity, higher = more binding, comparable within an allelic series); with PROP1 [29], 6.88 upbm affinity estimate (log intensity, higher = more binding, comparable within an allelic series); with PROP1 [30], 6.58 upbm affinity estimate (log intensity, higher = more binding, comparable within an allelic series); in the assay with HOXB6 [22], 9.03 upbm affinity estimate (log intensity, higher = more binding, comparable within an allelic series).
For the sequence ACGGGCCT, the binding signal was 8.87 upbm affinity estimate (log intensity, higher = more binding, comparable within an allelic series) with HOXB6 [12]; 9.14 upbm affinity estimate (log intensity, higher = more binding, comparable within an allelic series) in the assay with NKX2-6; 8.95 upbm affinity estimate (log intensity, higher = more binding, comparable within an allelic series) with HOXB6 [22].
On to CAGCAGGG, for which the binding signal in the assay with HOXB6 [12] was 9.1 upbm affinity estimate (log intensity, higher = more binding, comparable within an allelic series); in the assay with HOXA2 [18], 7.49 upbm affinity estimate (log intensity, higher = more binding, comparable within an allelic series); with HOXA2 [19] it was 10.3 upbm affinity estimate (log intensity, higher = more binding, comparable within an allelic series); in the assay with HOXA2 [20] it was 10.3 upbm affinity estimate (log intensity, higher = more binding, comparable within an allelic series); with HOXA2 [21], 7.08 upbm affinity estimate (log intensity, higher = more binding, comparable within an allelic series); in the assay with HOXB6 [22], 9.13 upbm affinity estimate (log intensity, higher = more binding, comparable within an allelic series).
For the sequence ACTATTGA, the binding signal with HOXB6 [12] is 9.51 upbm affinity estimate (log intensity, higher = more binding, comparable within an allelic series); in the assay with ALX3 [13] it was 8.21 upbm affinity estimate (log intensity, higher = more binding, comparable within an allelic series); in the assay with ALX3 [14] it was 9.1 upbm affinity estimate (log intensity, higher = more binding, comparable within an allelic series); with ALX3 [17] it was 8.3 upbm affinity estimate (log intensity, higher = more binding, comparable within an allelic series); with HOXB6 [22] it was 10.1 upbm affinity estimate (log intensity, higher = more binding, comparable within an allelic series).
